Assay [1] is described as follows: A CellTox Green Cytotoxicity Assay to monitor cytotoxicity in HepG2 cells - 32 hour (AID 1224883). Note: nearly all actives have a fitted effect of over 50% in size. The gist of the method: (§1)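 Fluorescent DNA-binding dye, 600 HepG2 cells/well, 5 h preincubation then compound in DMSO; same plates read at 0–40 h, 37 C.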
Assay [2] can be described thus: A CellTox Green Cytotoxicity Assay to monitor cytotoxicity in HEK293 cells - 8 hour (AID 1224884). Note: nearly all actives have a fitted effect of over 35% in size. The gist of the method: (§2)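 Homogeneous no-lysis format: HEK293 cell suspension mixed with CellTox Green reagent, seeded, incubated 5 h at 37 C/5% CO2, then dosed by pintool with compound in DMSO.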
Assay [3] is described as follows: qHTS RealTime-Glo MT Cell Viability Assay in HepG2 cells - 16 hour (AID 1224885). Note: nearly all actives have a fitted effect of over 50% in size. The gist of the method: (§3)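 HepG2 suspension premixed with RealTime-Glo reagents is plated at 600 cells per well and left 5 h at 37 C/5% CO2. Compounds in DMSO then go in, and bioluminescence reflecting viable cell number is recorded over 40 h.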
A general note: Quantitative high-throughput screening tests each substance at several concentrations.

The nature of assay [4]: qHTS RealTime-Glo MT Cell Viability Assay in HEK293 cells - 24 hour (AID 1224886). Note: top concentration of the series differs between compounds; nearly all actives have a fitted effect of over 50% in size. In a few lines: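 Reads taken at 0, 8, 16, 24, 32 and 40 h from the same wells. HEK293 cells (600/well) carried RealTime-Glo reagents from seeding, with compound added after a 5 h settle at 37 C.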
Assay [5] in a line: qHTS RealTime-Glo MT Cell Viability Assay in HEK293 cells - 8 hour (AID 1224887). Note: top concentration of the series differs between compounds; nearly all actives have a fitted effect of over 50% in size. The gist of the method:
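Measured as luminescence from the same continuously cultured HEK293 wells at successive time points (0, 8, 16, 24, 32, 40 h) after compound addition. Reagent present from seeding; dosing at 5 h; incubation 37 C.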

Assay [6] is described as follows: A CellTox Green Cytotoxicity Assay to monitor cytotoxicity in HEK293 cells - 16 hour (AID 1224888). Note: nearly all actives have a fitted effect of over 35% in size. In a few lines: as §2
Assay [7] can be described thus: qHTS RealTime-Glo MT Cell Viability Assay in HepG2 cells - 0 hour (AID 1224889). Note: nearly all actives have a fitted effect of over 50% in size. The gist of the method:
as §3

Assay [8] in a line: A CellTox Green Cytotoxicity Assay to monitor cytotoxicity in HepG2 cells - 8 hour (AID 1224890). Note: nearly all actives have a fitted effect of over 45% in size. In a few lines:
as §1

Assay [9] can be described thus: qHTS assay to identify small molecule antagonists of the estrogen receptor alpha (ER-alpha) signaling pathway using the BG1 cell line in the presence of 0.1 nM 17-beta-estradiol - cell viability counter screen (AID 1259241). Note: nearly all actives have a fitted effect of over 40% in size. Note: potency is the fitted concentration of half-maximal effect. The gist of the method:
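Cells were plated and left 24 hr, compounds in DMSO were pinned in, 17beta-estradiol was added to 0.1 nM final, and after 22 hr CellTiter-Fluor reagent was added for 30 min before fluorescence was read.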

Assay [10] can be described thus: qHTS assay to identify small molecule antagonists of the androgen receptor (AR) signaling pathway using the MDA cell line in the presence of 0.5 nM R1881 - cell viability counter screen (AID 1259242). Note: nearly all actives have a fitted effect of over 45% in size. Note: potency is the fitted concentration of half-maximal effect. In a few lines:
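Human breast carcinoma MDA-kb2 cells, cultured without CO2, receive compounds alongside 0.5 nM (final) R1881 agonist. After 16 hr at 37C, viability is taken as live-cell protease signal.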

For assay [11], the target named is Androgen receptor (Homo sapiens) (UniProt P10275). As to the kind of experiment: qHTS assay to identify small molecule antagonists of the androgen receptor (AR) signaling pathway using the MDA cell line in the presence of 0.5 nM R1881 (AID 1259243). Note: nearly all actives have a fitted effect of over 50% in size. The gist of the method:
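Cells: MDA-kb2 (MMTV-luc). Stimulus: 0.5 nM R1881. Time: 16 hr, 37C, no CO2. Detection: ONE-Glo luminescence after 30 min at RT.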

Assay [12] concerns the target Estrogen receptor (Homo sapiens) (UniProt P03372). As to the kind of experiment: qHTS assay to identify small molecule antagonists of the estrogen receptor alpha (ER-alpha) signaling pathway using the BG1 cell line in the presence of 0.1 nM 17-beta-estradiol (AID 1259244). Note: nearly all actives have a fitted effect of over 50% in size. Note: potency is the fitted concentration of half-maximal effect. In a few lines: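 Seeding of stripped-serum-adapted VM7Luc4E2 cells, 24 h attachment, compound transfer, then 0.1 nM final 17beta-estradiol; after 22 h incubation, ONE-Glo reagent and luminescence reading.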

Assay [13] in a line: qHTS assay to identify small molecule HDAC inhibitors (AID 1259364). For activity change, negative = inhibition: top concentration of the series differs between compounds. Note: potency is the fitted concentration of half-maximal effect.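 Note: wild-type HCT-116 cells with endogenous class I/II HDAC activity; nearly all actives have a fitted effect of over 45% in size.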 The gist of the method:
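After a 2 hr compound incubation (37C, 5% CO2), HCT-116 cells seeded at 1,500/well the day before received HDAC-Glo reagent; signal read as luminescence after 30 min at room temperature.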

Assay [14] can be described thus: qHTS assay to identify small molecule HDAC inhibitors - cell viability counter screen (AID 1259365). In a few lines:
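Counter screen in wild-type HCT-116 cells: compounds dissolved in DMSO are pin-transferred onto overnight-plated cells and left 2hr at 37C. ATP-based CellTiter-Glo luminescence then measures viable cells.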

The nature of assay [15]: qHTS assay to identify small molecule agonists of the sonic hedgehog signaling (Shh) pathway - cell viability counter screen (AID 1259366). Note: nearly all actives have a fitted effect of over 50% in size. Note: potency is the fitted concentration of half-maximal effect. The gist of the method:
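Cells are plated at 2,000 per well and left 4hr at 37C, 5% CO2 before compound addition. After 23hr of treatment, CellTiter-Fluor reagent is added for 1hr at 37C and fluorescence is measured.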

The nature of assay [16]: qHTS assay to identify small molecule antagonists of the sonic hedgehog signaling (Shh) pathway - cell viability counter screen (AID 1259367). Note: nearly all actives have a fitted effect of over 55% in size. Note: potency is the fitted concentration of half-maximal effect. In a few lines: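 CellTiter-Fluor signal in conditioned medium-stimulated 3T3 Gli1-Luc cells, 23 hr compound exposure, 37C.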
Assay [17] in a line: qHTS assay to identify small molecule agonists of the sonic hedgehog signaling (Shh) pathway (AID 1259368; calls by dose curve; note: nearly all actives have a fitted effect of over 15% in size; note: potency is the fitted concentration of half-maximal effect;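 for activity change: NIH/3T3-derived 3T3Gli1-Luc cells carrying a stable Gli1-driven firefly luciferase reporter; series mostly up to about 92 µM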). In a few lines: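 Stable NIH/3T3 Gli1-Luc reporter clone; 24 hr cpd exposure after a 4 hr settling period; luminescence endpoint.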
A short description of assay [18]: qHTS assay to identify small molecule antagonists of the sonic hedgehog signaling (Shh) pathway (AID 1259369; calls by dose curve; note: nearly all actives have a fitted effect of over 45% in size; note: potency is the fitted concentration of half-maximal effect). In a few lines:
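Gli1 transcriptional reporter (firefly Luc) in NIH/3T3 background, conditioned-medium activated. 24hr exposure, luminescence endpoint.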

The nature of assay [19]: A CellTox Green Cytotoxicity Assay to monitor cytotoxicity in HepG2 cells - 0 hour (AID 1224882). Note: nearly all actives have a fitted effect of over 35% in size. The gist of the method: as §1
Assay [20] in a line: qHTS assay to identify small molecule phospholipidosis (PLD) inducers (AID 1259344; active = well fitted curve in the direction sought with a large enough effect; an effect the other way counts as inactive or inconclusive). In a few lines:
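Accumulated phospholipid, stained red by LipidTOX during 24 h compound treatment of HepG2 cells at 37 C, is quantified from images as pit number and intensity, normalised per cell using Hoechst-stained nuclei.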

SMILES strings stand for the structures. Values without a mark were called inactive. Inconclusive results are not listed. The source made the active and inactive calls. Unless noted, calls come from the whole dose curve; as a rule, active = well fitted curve in the direction sought with a large enough effect in the repeat runs; inconclusive = weak or mixed curves; inactive = no such curve, though single readings can be large; an effect the other way counts as inactive or inconclusive.
% is set by controls: 0 for no effect and ±100 for the full control effect.

Sequence of Estrogen receptor (Homo sapiens) (P03372 whole entry, looked up): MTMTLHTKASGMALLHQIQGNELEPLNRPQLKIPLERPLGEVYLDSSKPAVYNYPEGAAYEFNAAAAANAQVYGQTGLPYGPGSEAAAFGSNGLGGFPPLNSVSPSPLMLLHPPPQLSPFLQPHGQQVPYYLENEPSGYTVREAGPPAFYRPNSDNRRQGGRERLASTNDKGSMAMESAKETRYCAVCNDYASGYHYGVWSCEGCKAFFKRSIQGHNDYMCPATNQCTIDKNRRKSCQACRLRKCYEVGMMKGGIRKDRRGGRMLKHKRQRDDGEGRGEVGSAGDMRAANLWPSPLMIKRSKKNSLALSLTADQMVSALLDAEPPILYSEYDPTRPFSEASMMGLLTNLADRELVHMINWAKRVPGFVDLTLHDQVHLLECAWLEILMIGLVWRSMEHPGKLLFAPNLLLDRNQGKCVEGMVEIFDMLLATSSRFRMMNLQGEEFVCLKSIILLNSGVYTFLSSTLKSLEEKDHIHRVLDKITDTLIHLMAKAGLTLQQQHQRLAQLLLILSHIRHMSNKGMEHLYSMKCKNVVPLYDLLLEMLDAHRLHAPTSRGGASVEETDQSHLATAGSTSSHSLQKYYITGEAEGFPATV
Sequence of Androgen receptor (Homo sapiens) (P10275 whole entry, looked up): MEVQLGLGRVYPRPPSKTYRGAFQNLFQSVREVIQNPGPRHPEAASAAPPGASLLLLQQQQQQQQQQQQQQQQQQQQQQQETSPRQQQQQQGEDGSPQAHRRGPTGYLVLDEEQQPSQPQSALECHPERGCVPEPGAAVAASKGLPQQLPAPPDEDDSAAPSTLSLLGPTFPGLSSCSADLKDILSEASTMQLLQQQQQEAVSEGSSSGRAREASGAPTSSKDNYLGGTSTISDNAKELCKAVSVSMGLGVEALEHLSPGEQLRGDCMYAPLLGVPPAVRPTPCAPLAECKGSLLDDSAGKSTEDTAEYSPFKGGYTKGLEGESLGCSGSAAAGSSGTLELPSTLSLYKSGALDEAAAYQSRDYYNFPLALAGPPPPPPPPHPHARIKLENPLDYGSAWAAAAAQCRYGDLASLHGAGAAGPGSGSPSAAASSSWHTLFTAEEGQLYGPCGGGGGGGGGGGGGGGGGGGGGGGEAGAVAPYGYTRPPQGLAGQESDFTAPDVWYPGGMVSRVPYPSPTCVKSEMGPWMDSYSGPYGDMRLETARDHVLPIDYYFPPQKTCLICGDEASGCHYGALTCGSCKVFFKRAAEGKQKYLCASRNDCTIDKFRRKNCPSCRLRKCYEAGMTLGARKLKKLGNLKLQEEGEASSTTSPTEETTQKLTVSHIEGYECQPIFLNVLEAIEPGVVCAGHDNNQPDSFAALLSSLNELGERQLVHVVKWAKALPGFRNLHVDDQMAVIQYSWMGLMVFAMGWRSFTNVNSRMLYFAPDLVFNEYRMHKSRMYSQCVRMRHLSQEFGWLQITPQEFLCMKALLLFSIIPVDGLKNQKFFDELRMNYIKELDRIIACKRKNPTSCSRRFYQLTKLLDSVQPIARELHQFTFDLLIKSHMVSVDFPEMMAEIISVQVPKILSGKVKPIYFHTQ

Regarding `CC(C)OC(=O)C(O)(CC(=O)O)CC(=O)O`, the Potency result in assay [1], in [2], in assay [3], in [4], in assay [5] and in assay [6] was “inactive” throughout. Further, the Potency result in [7], in assay [8], in assay [9], in assay [10], in [11] and in assay [12] was “inactive” in each case. Further, the Potency entry in assay [13], in assay [14], in assay [15], in [16], in assay [17] and in assay [18] was “inactive” each time.

Take `OC12N=C(c3ccccc3)SC1Cc1cc(Cl)ccc12` (stereo unspecified): the Potency entry in [19], in assay [2], in assay [3], in assay [5], in assay [6] and in [7] was “inactive” throughout. Further, the Potency entry in assay [8], in [9], in [10], in assay [12], in assay [14] and in assay [15] was “inactive” throughout. Further, the Potency entry in assay [16] and in assay [18] was “inactive” throughout. The Potency in assay [13] is 27.3 µM (active); in assay [17], 2.73 µM (active).

On to `NC(=S)NC(N)=S`, for which the Potency result in assay [1], in [2], in assay [3], in [4], in assay [5] and in assay [6] was “inactive” each time. Further, the Potency result in [7], in assay [8], in assay [9], in [10], in [11] and in [12] was “inactive” throughout. The Potency entry in [13], in assay [14], in assay [16], in assay [17] and in assay [18] was “inactive” throughout.

For `c1ccc(C(O[C@@H]2CCCN(CCc3ccc4c(c3)OCO4)C2)c2ccccc2)cc1`, the Potency entry in assay [19], in assay [2], in assay [3], in assay [6], in [7] and in [8] was “inactive” each time. The Potency result in [9], in assay [10], in [14], in assay [16] and in assay [17] was “inactive” each time.

With `CN1CCN2c3ccccc3Cc3ccccc3C2C1` (stereo unspecified), the Potency result in [19], in [2], in [3], in assay [4], in [5] and in assay [6] was “inactive” in each case. Further, the Potency entry in assay [8], in assay [9], in assay [10], in assay [12], in assay [20] and in assay [13] was “inactive” throughout. The Potency result in assay [14], in assay [15] and in assay [17] was “inactive” in each case.

As for `O=C(Nc1ccc2c(O)c(N=Nc3ccc(N=Nc4ccc(S(=O)(=O)O)cc4)cc3)c(S(=O)(=O)O)cc2c1)c1ccccc1`, the Potency result in assay [19], in assay [1], in [4], in assay [5], in assay [6] and in [8] was “inactive” in each case. Besides, the Potency result in [17] and in assay [18] was “inactive” each time. The Potency in assay [9] was 12.2 µM (active); in assay [10], 27.3 µM (active); in [12] it was 27.3 µM (active); in assay [15] it was 10.9 µM (active); in assay [16], 21.7 µM (active).

For the compound `OC1CCC(C2CCCCC2)CC1` (stereo unspecified), the Potency entry in [19], in assay [4], in [5], in assay [6], in assay [7] and in assay [8] was “inactive” throughout. The Potency result in assay [9], in assay [10], in assay [12], in assay [13], in assay [14] and in assay [15] was “inactive” in each case. Besides, the Potency result in [16], in assay [17] and in assay [18] was “inactive” in each case.

Regarding `Cc1cccc2cccnc12`, the Potency result in assay [19], in [1], in [4], in assay [5], in assay [6] and in [7] was “inactive” in each case. The Potency entry in assay [8], in [9], in assay [10], in [13], in assay [14] and in [16] was “inactive” each time. The Potency entry in assay [17] and in [18] was “inactive” in each case.

With `NC[C@H]1O[C@H](O[C@H]2[C@H](O[C@@H]3O[C@H](CO)[C@@H](O)[C@H]3O)C(O)[C@H](N)C[C@@H]2N)[C@H](N)[C@@H](O)[C@@H]1O` (stereo partly specified), the cytotoxicity increase in assay [1] is 7.9% [at 6.97 µM]; in [2], -4.48% [at 6.97 µM]; in assay [8] it was 12.8% [at 6.97 µM]. Further, the activity change, negative = cytotoxic in assay [3] is 1.38% [at 6.97 µM]. The activity change, negative = cytotoxicity in assay [4] was 4.78% [at 6.97 µM]; in assay [5], -3.38% [at 6.97 µM]; in assay [7], 1.18% [at 6.97 µM]; in assay [9] it was 2.08% [at 8.39 µM]; in assay [14], -0.0056% [at 8.39 µM]. The activity change in [6] is -6.01% [at 6.97 µM, hits give high values]; in [17], -1.1% [at 8.39 µM, hits give high values]. In addition, the values for the viability change, negative = cytotoxic in [10] and in assay [16] were 2.91% [at 8.39 µM] and -1.51% [at 8.39 µM], respectively. Moreover, the Potency entry in assay [20] was “inactive”. Besides, the activity change, negative = inhibition was -0.407% [at 8.39 µM] in assay [13] and -6.57% [at 8.39 µM] in assay [18].

Take `O=C(c1ccc(O)c(O)c1)c1ccc(O)cc1O`: the Potency entry in assay [2], in [3], in assay [5], in assay [7], in assay [8] and in [9] was “inactive” in each case. In addition, the Potency entry in [10] and in [17] was “inactive” each time. The Potency in assay [12] is 61 µM (active); in assay [13] it was 24.3 µM (active); in [18] it was 2.43 µM (active).

Consider `C=Cc1cccc(C)c1`, for which the Potency entry in [1], in assay [3], in assay [4], in [5], in [6] and in assay [8] was “inactive” each time. The Potency entry in [9], in [10], in assay [12], in assay [13], in [14] and in assay [15] was “inactive” in each case. Besides, the Potency result in assay [16], in assay [17] and in assay [18] was “inactive” throughout.
